Sampled rows, rich in hits. Any-hit rate of the full collection: about 3.9%.
SUMO HTRF inh: inhibitors of human SUMOylation (UBC9) | P63279 | HTRF SUMOylation assay, SAE1/SAE2 + UBC9, in vitro | inhibition, % at 35 µM | actives 0.36% (n = 290,000); in the data active = inhibition above about 50%, passing the limit was not always enough
Target sequence (P63279 whole entry, looked up): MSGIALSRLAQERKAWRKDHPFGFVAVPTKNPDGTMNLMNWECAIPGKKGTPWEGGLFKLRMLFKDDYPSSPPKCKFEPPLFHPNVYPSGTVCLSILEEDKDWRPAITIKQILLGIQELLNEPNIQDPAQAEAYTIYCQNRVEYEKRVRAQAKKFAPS
Cardio protect: myocardial damage modulation in H9c2 cells; AID 588492; actives 0.63% (n = 360,000); H9c2 cardiomyocytes, H2O2 injury protection, ATPLite, 2 h; protection from H2O2 cell death, % at 20 µM;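 active = compounds giving at least 50% protection of heart cells from peroxide-induced death in the single-dose screen, raw or plate-pattern-corrected value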;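 note: 0% = DMSO wells with peroxide and 100% = DMSO wells without peroxide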
NTR1 agonist: agonists of human neurotensin receptor NTR1; P30989; activation, % at 20 µM; NTR1-U2OS beta-arrestin-GFP spot imaging, agonist mode; actives 0.17% (n = 330,000); AID 493036;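 active = activation at or above 40% of the spot to cytoplasm intensity ratio, with at least 20 cells analyzed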;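 note: 0% = DMSO without peptide and 100% = 100 nM NTR1 peptide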
ALR inh: inhibitors of human sulfhydryl oxidase ALR; actives 3.8% (n = 290,000); P55789; inhibition, % (no concentration beside the values); purified ALR, DTT oxidation, H2O2 HRP-luminol luminescence;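 active = mean replicate inhibition above about 79%, with every replicate also reaching it, limit read from the data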
Target sequence (P55789 whole entry, looked up): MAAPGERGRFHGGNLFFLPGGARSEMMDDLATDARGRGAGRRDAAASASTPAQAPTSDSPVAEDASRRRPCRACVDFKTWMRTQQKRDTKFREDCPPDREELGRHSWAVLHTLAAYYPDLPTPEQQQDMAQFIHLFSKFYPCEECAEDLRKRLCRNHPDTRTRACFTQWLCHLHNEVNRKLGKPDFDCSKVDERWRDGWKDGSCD
* marks the source's active call; other numbers are inactive results; ? = inconclusive; . = not tested or not shown.

SMILES	SUMO HTRF inh	Cardio protect	NTR1 agonist	ALR inh
C=CC[C@@H](CC(=O)N[C@@H](CO)Cc1ccccc1)C(=O)N[C@@H](C)COC(=O)[C@@H](CC=C)Cc1ccc(F)cc1	.	-8	0	2
CCN(CC)S(=O)(=O)c1ccc(NC2c3ccccc3C(=O)N2CCN2CCOCC2)cc1 (configuration not stated)	22	0	-1	-5
Cn1cc(/C=N/NC(=O)COc2ccccc2[N+](=O)[O-])c2ccccc21	6	10	0	-2
O=C(CN1CCN(c2ccccn2)CC1)NC(=O)NC1CCCCC1	-3	-2	0	.
Cc1oc2cc3oc(=O)c(CC(=O)N[C@@H](C)C(=O)NC(Cc4ccc(Cl)cc4)C(=O)O)c(C)c3cc2c1C (some centres not stated)	26	-1	-1	98*
CCOC(=O)c1ccc(NC(=O)CSCc2ccco2)cc1	-2	-1	0	100*
O=C(c1ccc2c(c1)N(Cc1ccccc1)CCS2)N1CCCCC1	18	-6	8	99*
O=C(Nc1ccc2oc(-c3ccccc3F)nc2c1)c1cncc(Br)c1	-8	1	1	2
CCOC(=O)c1c(C)c(C(=O)NCCOC)c(C)n1CC	2	-1	1	-6
CCOC(=O)CSc1nc2ccccc2c(=O)n1C1CCCC1	7	1	4	-7
Cc1ccc2nc(-c3ccccc3)cc(C(=O)NNC(=O)c3csc(N4CCOCC4)n3)c2c1	.	58*	6	-3
C=CCn1c(C)cc(C(=O)CSc2nc(N)cc(N)n2)c1C	13	-17	1	11
COc1cc(NC(=O)CN2C(=O)C(c3ccccc3)=NC2(C)C)cc(OC)c1	1	5	1	97*
c1cc2c(c(NCc3ccncc3)c1)CCCC2	3	-11	-3	99*
CCOC(=O)N1CCC(NC(=O)CS(=O)(=O)Cc2nc(-c3cccc(OC)c3)oc2C)CC1	-12	-4	3	99*
O=C(N/N=C/c1ccc2c(c1)OCO2)c1ccc(NC(=O)c2ccccc2Cl)cc1	-2	56*	0	-3
Cc1sc(NC(=O)CSC2=NCCS2)nc1-c1ccccc1	-8	5	3	99*
COc1ccc(-c2nc3ccccn3c2NCc2ccc3c(c2)OCO3)cc1	-3	0	0	?
CCn1cc(SCC(N)=O)c2ccccc21	-4	-1	-1	96*
COc1ccc(C(=O)O/N=C(/c2ccccc2)c2ccncc2)cc1	11	29	2	-2
Cc1ccc(NC(=O)CSc2nc(=O)n(CCN(C)C)c3c2CCCC3)cc1Cl	.	9	2	98*
O=C(COc1ccc([N+](=O)[O-])cc1)NNC(=S)NC(=O)c1ccc(Br)cc1	6	12	3	.
CC(C)(C)c1ccc(C(=O)Nn2c(CCC(=O)O)ccc2-c2cccs2)cc1	11	-10	4	33
CCC(=O)N1CCN=C1SCc1ccccc1Cl	-4	8	2	100*
NC(=O)c1oc2ccccc2c1NC(=O)c1ccco1	5	72*	-2	6
SMILES	SUMO HTRF inh	Cardio protect	NTR1 agonist	ALR inh
N#CCC(=O)Nc1ccc(C(=O)OCC(=O)N2CCCC2=O)cc1	.	5	3	99*
COc1ccc(N2CCN(C(=O)CCNS(=O)(=O)c3cccs3)CC2)cc1	-9	-2	0	94*
C[C@H](CO)N1C[C@H](C)[C@@H](CN(C)C(=O)Nc2ccc(F)cc2)Oc2cc(Br)ccc2S1(=O)=O	.	-5	.	.
Fc1ccc(Nc2c3c(nc4ccccc24)CCC3)cc1	2	-23	15	95*
CCOC(=O)CC(=O)Nc1ccc(C(=O)OCC)cc1	-1	-6	-1	-7
COc1c(F)c(F)c(C(=O)O)c(Nc2cc(C)cc(C)c2)c1F	11	0	0	11
O=C(NC(=S)Nc1ccccc1N1CCCC1)c1cccc(F)c1	4	7	9	-4
COc1cccc(CNc2ccc(F)c(Cl)c2)c1OC	7	-12	0	?
COc1ccc(N2C(=O)CC(NNc3ncc(Cl)cc3Cl)C2=O)cc1 (configuration not stated)	2	-3	0	84*
COc1cccc(CNC(=O)c2ccc(C(=O)NCc3cccc(OC)c3)cc2)c1	4	1	4	-4
COc1cc(CC(NC(C)=O)C(=O)NC2CCN(C(=O)Nc3ccccc3Cl)CC2)cc(OC)c1 (configuration not stated)	-4	0	0	-4
Cc1ccc2c(c1)N(CC(=O)NCCCN1CCCCC1)C(=O)CO2	10	2	-2	0
COc1cc2[nH]c(=S)n(CC3CCCO3)c(=O)c2cc1OC (configuration not stated)	2	4	0	49
COc1cc(/C=N/NC(=O)c2ccc(NS(=O)(=O)c3cccs3)cc2)cc(OC)c1O	.	-4	1	98*
Oc1cc(NCc2ccc(Cl)cc2)cc2cccnc12	.	-16	-1	-25
Cc1ccc(-c2cc(C(=O)NNC(=O)c3csc(N4CCOCC4)n3)c3ccccc3n2)cc1	.	22	0	-19
O=C(NCc1ccco1)Nc1ccc2snnc2c1	69*	5	-1	39
O=C(CSc1ccsc1[N+](=O)[O-])Nc1cc(F)ccc1F	16	-6	.	.
Cc1oc(-c2ccc(Cl)cc2)nc1CN1CCCC(C(=O)NCCCN2CCCC2=O)C1 (configuration not stated)	27	-19	0	4
Cc1ccc2nc(NC(=O)CSc3nc4c(c(=O)n3C)SC(C)C4)sc2c1 (configuration not stated)	2	-25	2	99*
COc1cc(CN2C[C@@H](CO)O[C@@H](n3cnc4c(Nc5ccccc5)ncnc43)C2)cc(OC)c1OC	.	79*	.	.
CCOC(=O)c1c(OCC)[nH]c2ccc(O)cc12	11	-7	-2	87*
O=C(NNc1cc(Cl)cc(Cl)c1)C1CCC1	13	-5	4	0
O=[N+]([O-])c1cc([N+](=O)[O-])c2nonc2c1Nc1ccc(O)cc1	.	-7	0	99*
COc1cc(/C=N/N=C/c2cc(OC)c(O)c(OC)c2)cc(OC)c1O	-30	-3	-2	98*
SMILES	SUMO HTRF inh	Cardio protect	NTR1 agonist	ALR inh
CSc1nc(Cl)cc(Nc2ccc(O)cc2)n1	5	3	0	99*
Cc1c(OCC(=O)NC(Cc2ccc(Cl)cc2)C(=O)O)ccc2c1oc(=O)c1ccccc12 (configuration not stated)	46	1	3	88*
CC(=O)Nc1ccc(C(=S)NCC2(N(C)C)CCCCC2)cc1	5	0	0	11
CC(C)c1ccc(NC2CCCN(C(=O)c3ccnn3C)C2)cc1 (configuration not stated)	2	-1	0	?
CC(=O)c1ccc(N2CC(C)(C)C2=O)cc1	14	3	0	-2
Cc1ccc(CNC(=O)CSc2nc3ccsc3c(=O)n2Cc2ccccn2)cc1	0	-7	4	-6
C(=N\Nc1nc(-c2ccccc2)cs1)/c1ccncc1	2	3	8	14
CCCCSCCCNC(=O)CS(=O)Cc1nc(-c2cccc(C)c2)oc1C (configuration not stated)	23	1	-1	99*
Cc1cc(NC(=O)c2sc(Nc3ccc(F)cc3)nc2N)no1	-5	9	3	97*
